# Source: PubChem BioAssay
# Shown are actives, neighbours in structure and some others; about 4.6% of the full set was active somewhere.
# ssDAF12 agonist – S. stercoralis DAF-12 activation, primary screen | HEK293 ssDAF-12/GRIP1 lit1-tk-luc reporter, luminescence; % of 3 µM dafachronic acid response | activation, % at 6.8 µM | actives 1% (n = 370,000) | AID 652126;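 active = activation above the mean over all tested compounds plus 3 SD, cut at about 0.9% in these data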;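 note: 0% = DMSO-only wells and 100% = 3 µM delta7-dafachronic acid wells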
# hcDAF-12 act – activates DAF-12 receptor from parasite H. contortus; actives 1.4% (n = 370,000); activation, % at 6.8 µM; HEK293 hcDAF-12 lit1-tk-luc reporter, luminescence; 0% DMSO, 100% Δ7-dafachronic acid; AID 652067;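 active = activation above the mean of all tested compounds plus 3 SD, cut at about 5.5% in these data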;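 note: 100% = response to 3 µM Δ7-dafachronic acid high control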
# hgDAF-12 ag – hgDAF-12 agonism, primary luciferase screen | HEK293 GAL4-hgDAF12 UAS-luciferase reporter, agonist luminescence; normalized to butyrate control | activation, % at 6.8 µM | actives 1.8% (n = 370,000) | AID 687014;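 active = activation above a cutoff set at the mean of all screened compounds plus 3 SD, cut at about 10% in these data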;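 note: 0% = DMSO wells and 100% = sodium butyrate wells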
# DAX1 inh-1 – NR0B1 (DAX1) inhibition; inhibition, % at 6.75 µM; P51843; actives 0.99% (n = 340,000); HEK293 Gal4-DAX1 luciferase reporter, luminescence;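 active = inhibition above the mean over all tested compounds plus 3 SD, cut at about 4.2% in these data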;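 note: 0% = DAX1-transfected cells with DMSO and 100% = empty-vector control cells with DMSO; inhibition shows as a rise in luminescence from relieved DAX1 repression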
# Target sequence (P51843 207-470 limits assumed): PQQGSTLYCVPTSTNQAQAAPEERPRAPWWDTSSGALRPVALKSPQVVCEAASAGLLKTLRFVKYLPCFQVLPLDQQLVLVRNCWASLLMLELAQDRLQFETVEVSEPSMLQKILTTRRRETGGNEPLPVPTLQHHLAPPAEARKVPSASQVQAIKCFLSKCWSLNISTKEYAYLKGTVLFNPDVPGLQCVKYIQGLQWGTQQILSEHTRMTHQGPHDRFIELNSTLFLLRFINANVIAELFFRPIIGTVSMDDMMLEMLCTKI
# Wee1 stabilizer – blocks degradation of human Wee1 kinase; actives 1.2% (n = 220,000); reporter increase, % at 5 µM; HeLa Luc-Wee1K328M stability, luciferase luminescence; 100% = proteasome inhibitor MG132 effect; P30291;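 active = activation above the mean of all tested compounds plus 3 SD, set per screening run, cut at about 8.8% in these data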;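 note: cells exposed to compound for 20 h before luminescence read; 0% = DMSO alone and 100% = MG132 at 30 µM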
# DAX1 inh-2 – inhibitors of DAX1 repression of SF-1 activated StAR promoter; HEK293T StAR-luciferase reporter, SF-1/DAX-1 repression relief; inhibition, % at 6.8 µM; actives 1.1% (n = 370,000); AID 652010;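 active = inhibition above the mean over all tested compounds plus 3 SD, cut at about 3.6% in these data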;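 note: 0% = DAX-1 cells with DMSO and 100% = cells lacking DAX-1 with DMSO; higher inhibition means more luminescence from relief of DAX-1 repression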
# * hit, by the source's call; / = no result shown.
SMILES,ssDAF12 agonist,hcDAF-12 act,hgDAF-12 ag,DAX1 inh-1,Wee1 stabilizer,DAX1 inh-2
O=C(NC1CCCCN(Cc2cccc(C(F)(F)F)c2)C1=O)C1C2CC3CC(C2)CC1C3 (centres undefined),-2,-2,0,/,/,-2
CC1(c2nnnn2Cc2ccccc2)CCCCC(=O)N1Cc1cccs1 (centres undefined),-1,1,4,/,/,0
COC(=O)[C@]12C[C@H](CC(=O)N3CCN(C(=O)C4CC4)CC3)C(=O)N(Cc3ccco3)C1=C[C@H](COCc1ccccc1)O[C@@H]2C,-1,-2,2,/,/,0
Cc1ccc(OCC(=O)NC(=S)Nc2cccc(C)n2)cc1,-1,2,0,7.8*,-3,0
CC1=CC(c2ccc(Cl)cc2)n2ncnc2N1 (centres undefined),-2,-1,2,0,/,0
O=C(Nc1nc2cc3c(cc2s1)OCO3)C1CC1,-2,-1,3,0,2,0
CN(C)[C@H]1CCN(c2cccc3c2S(=O)(=O)N(C2CC2)CCCO3)C1,-1,-1,-1,/,/,-1
Cc1ccc(C(=O)N2CCN(c3ccc(NC(=S)NC(=O)c4cccs4)cc3)CC2)cc1,0,-1,-3,-1,2,0
O=C(Nc1ccc2c(c1)CCC2)c1c(F)cccc1Cl,0,3,10,1,8.9*,2
O=C(CN1C(=O)c2ccccc2S1(=O)=O)Nc1ncc(Cl)cc1Cl,-1,-2,3,-2,/,1
CCc1nc2ccccc2c(=O)n1NC(=O)c1c(O)c2ccccc2[nH]c1=O,-1,0,-2,4.9*,2,0
O=C(OCC(=O)c1ccc[nH]1)c1ccc2ccccc2n1,0,2,1,1,-1,0
NC(=O)C1CC(=O)N(c2ccc(OCc3ccc(F)cc3)cc2)C1 (centres undefined),0,1,10,4.7*,/,1
CCOC(=O)c1c(C)nc(C(Cl)(Cl)Cl)nc1N,-2,0,5,0,2,0
O=C(N/N=C/c1ccncc1)NC1CCCCC1,-1,0,1,5.9*,-1,0
COc1ccc2ccccc2c1CN1CCN(C)CC1,0,-1,-2,4.7*,0,0
Cc1cc(C(=O)Nc2ccc3[nH]ccc3c2)no1,0,3,11*,2,0,1
O=C(COC(=O)c1ccc2ccccc2n1)c1ccccc1,1.3*,4,1,0,0,0
Cc1cccc(Nc2nnc(SCC(=O)Nc3ccccc3[N+](=O)[O-])s2)c1,0,4,3,4.4*,-3,0
Cc1cc(C(=O)CSc2nnnn2C)c(C)n1C1CC1,-1,2,12*,2,1,1
CSCCC(NC(=O)OC(C)(C)C)C(=O)Oc1ccc2c(=O)c(-c3ccc4c(c3)OCCO4)coc2c1 (centres undefined),1,5.7*,11*,0,9.9*,3
CN1CCN(c2ccc(NC(=O)c3ccccc3Br)cc2)CC1,-1,4,6,2,0,1
C[C@H]1CN([C@@H](C)CO)S(=O)(=O)c2ccc(Br)cc2O[C@H]1CN(C)C(=O)c1ccccc1F,-1,0,-1,/,/,-1
O=C(N/N=C/c1c[nH]c2ccccc12)c1ccccc1,0,2,5,6.1*,/,0
C[C@@H]1ON(C)[C@H]2C[C@H]3c4[nH]c5c(-c6ccccc6F)cccc5c4CCN3C[C@@H]12,-1,-2,2,/,/,-1
SMILES,ssDAF12 agonist,hcDAF-12 act,hgDAF-12 ag,DAX1 inh-1,Wee1 stabilizer,DAX1 inh-2
CCOC(=O)c1c(NC(=O)CCS(=O)(=O)c2ccccc2)sc2c1CCN(C(C)C)C2,-1,2,0,0,/,4.0*
NC(=O)c1ccccc1NCC(=O)c1ccc(Cl)cc1,-1,2,1,2,/,0
O=C(Nc1ccccc1Br)C(=O)N1CCCC1,0,1,6,1,-4,1
C=CCn1c(-c2ccccn2)n[nH]c1=S,-1,0,1,/,/,0
COc1ccc(-c2noc(-c3ccc(Cl)cc3[N+](=O)[O-])n2)cc1OC,-1,5.7*,7,3,4,1
C[C@H]1CN(S(=O)C(C)(C)C)[C@H](CCO)/C1=C\c1ccccc1 (some centres undefined),-1,-1,-1,-1,/,0
O=C(Nc1ccc(-c2nc3ncccc3o2)cc1)c1ccco1,0,3,11*,0,2,2
COc1cccc(CNC2CCC23CCC(C)CC3)c1 (centres undefined),-2,-1,0,/,/,/
O=C(NNC1=C(C(=O)C(F)(F)F)CCC1)c1ccc(Br)cc1,-2,-1,3,1,-1,2
Fc1ccc(-c2n[nH]c(=S)n2N=Cc2ccc(OCc3ccccc3)cc2)cc1,-1,-1,4,/,/,0
COC(=O)c1cc(-c2ccc(OC)cc2)n[nH]1,-1,0,11*,2,-1,0
NC(=O)C1CCN(C(=O)c2cccc(S(=O)(=O)N3CCCC3)c2)CC1,0,-1,-1,0,/,0
O=C1/C(=C/c2ccccn2)SC(=S)N1Cc1ccccc1,-1,-2,2,/,11*,-1
CCCCCC1C(=O)CCC1CC(=O)OC (centres undefined),-1,0,2,4.4*,/,-1
O=C(N/N=C/c1ccc(-c2cccc([N+](=O)[O-])c2)o1)c1cccs1,1.8*,5.7*,5,0,-2,-1
CCOc1ccccc1NC(=O)CCNC(=O)C1CCN(S(=O)(=O)c2ccccc2)CC1,-1,-2,-3,0,/,0
O=C(CCc1nnc(-c2ccc3c(c2)OCO3)o1)NC(c1ccccn1)C(F)(F)F (centres undefined),-1,0,0,1,-3,0
O=C(Nc1ccc(S(=O)(=O)N2CCOCC2)cc1)c1cc(-c2ccccc2O)n[nH]1,-2,-4,-2,-2,10*,-2
CN1CCN(c2ccc3c(c2)Oc2ccccc2CN(Cc2cn(Cc4ccc(F)cc4)nn2)S3(=O)=O)CC1,0,1,-1,/,/,-1
O=C(/C=C/c1c(F)cccc1Cl)c1ccc(O)cc1,-1,-1,2,-1,11*,-1
CC(=O)OC[C@H]1O[C@H](CCO/N=C(\C)CCN2CCCc3nc(C)c(C)cc32)C=C[C@@H]1OC(C)=O,/,/,/,/,9.6*,/
Cc1nn(-c2ccc(N3CCCCC3)nn2)c(C)c1CCC(=O)Nc1ccc(F)c(F)c1,-1,6.4*,6,-1,/,1
CCCCN(C)C(=O)Cn1nc(Cc2ccncc2)c2ccccc2c1=O,-1,-2,-1,15*,/,0
CCCNC(=O)CCn1nc(-c2ccc(Cl)cc2)c2ccccc2c1=O,-2,-2,4,5.4*,-4,0
Cc1sc2nc(-c3cccnc3)nc(Cl)c2c1-c1ccccc1,-1,-4,3,4.3*,0,0
